Assay outcomes (PubChem)
HPGD block = qHTS Assay for Inhibitors of HPGD (15-Hydroxyprostaglandin Dehydrogenase); purified HPGD, NADH fluorescence kinetic, PGE2 substrate; Potency, µM, most hits filed as inhibitors; 150,000 compounds, 4.3% hits; active = well fitted inhibition curve with a large enough effect, not every such curve was filed as active; inconclusive = small, poorly fitted or top-dose-only effect, or another doubt; inactive = no such curve, though single readings can be large or run the other way
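20 nM HPGD preincubated 15 min at room temperature with compound in 50 mM Tris-HCl pH 8, 0.01% Tween 20. Started with 1 mM NAD+ and 30 uM prostaglandin E2; NADH fluorescence (360/450 nm) read 5 times over 30-s intervals, last minus first.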
Tau fluor counter = Counterscreen qHTS for Inhibitors of Tau Fibril Formation, Fluorescence Polarization | tau K18 P301L Alexa594 fluorescence, heparin fibrillization | Potency, µM (series often up to 57.7 µM) | 280,000 compounds, 0.93% hits | AID 1463, 2008; also: nearly all actives have a fitted effect of over 55% in size
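Human K18 P301L tau (15 uM unlabeled plus 0.24 uM Alexa 594-labeled, final) in 100 mM sodium acetate pH 7 was mixed with compound and 20 uM heparin and incubated 6 hr at 37 C.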
Tau ThT inhib = qHTS for Inhibitors of Tau Fibril Formation, Thioflavin T Binding; Microtubule-associated protein tau (Homo sapiens), P10636; recombinant tau K18 P301L (four-repeat tau fragment), heparin-induced fibrillization, ThT fluorescence; Potency, µM (titrated, usually from 57.4 µM), usual class: inhibitors; 270,000 compounds, 2.1% hits; also: nearly all actives have a fitted effect of over 55% in size
Target sequence (P10636 561-689 P618L limits assumed): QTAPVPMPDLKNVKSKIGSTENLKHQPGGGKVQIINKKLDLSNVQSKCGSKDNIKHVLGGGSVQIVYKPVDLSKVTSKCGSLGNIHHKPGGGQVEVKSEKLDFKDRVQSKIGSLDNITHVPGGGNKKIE
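K18 P301L tau (15 uM + 0.24 uM Alexa 594-tagged), heparin 20 uM, NaOAc pH 7, 6 h 37 C; ThT 30 uM, 1 h RT, ex 450/em 510 nm.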
ALDH1A1 block = qHTS Assay for Inhibitors of Aldehyde Dehydrogenase 1 (ALDH1A1); Potency, µM (top dose mostly 75.3 µM), actives largely listed as inhibitors; Aldehyde dehydrogenase 1A1 (Homo sapiens), P00352; Purified ALDH1A1, NADH fluorescence, propionaldehyde substrate; 220,000 compounds, 7.3% hits; AID 1030, 2008; active = well fitted inhibition curve with a large enough effect, not every such curve was filed as active; inconclusive = small, poorly fitted or top-dose-only effect, or another doubt; inactive = no such curve, though single readings can be large or run the other way
Target sequence (P00352 whole entry, looked up): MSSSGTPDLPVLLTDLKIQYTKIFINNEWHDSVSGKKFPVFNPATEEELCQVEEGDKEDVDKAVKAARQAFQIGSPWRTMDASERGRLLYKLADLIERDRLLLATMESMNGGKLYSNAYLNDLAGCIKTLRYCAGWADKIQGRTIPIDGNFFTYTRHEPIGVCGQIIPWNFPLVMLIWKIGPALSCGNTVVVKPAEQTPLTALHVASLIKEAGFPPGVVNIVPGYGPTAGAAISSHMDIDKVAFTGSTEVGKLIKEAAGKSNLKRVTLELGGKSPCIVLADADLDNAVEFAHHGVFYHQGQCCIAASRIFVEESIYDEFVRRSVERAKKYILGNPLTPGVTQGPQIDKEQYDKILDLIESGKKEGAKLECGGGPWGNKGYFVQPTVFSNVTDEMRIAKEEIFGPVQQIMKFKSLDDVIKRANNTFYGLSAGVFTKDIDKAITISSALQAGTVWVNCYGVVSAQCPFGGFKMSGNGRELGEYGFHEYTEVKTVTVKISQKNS
Tau FP inhib = qHTS for Inhibitors of Tau Fibril Formation, Fluorescence Polarization; Microtubule-associated protein tau (Homo sapiens), P10636; K18 P301L tau heparin fibrillization, Alexa594 FP, 6 h; Potency, µM (doses to about 57.7 µM), actives largely listed as inhibitors; 280,000 compounds, 0.39% hits; AID 1468, 2008; also: nearly all actives have a fitted effect of over 55% in size
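K18 P301L tau (15 uM unlabeled/0.24 uM Alexa 594-labeled, final) + compound + heparin 20 uM final; 100 mM NaOAc pH 7; 6 hr 37 C; ThT 30 uM final added, 1 hr RT; FP ex 555/em 632 nm.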
JMJD2E inh = qHTS Assay for Inhibitors of Human Jumonji Domain Containing 2E (JMJD2E). JMJD2E catalytic domain, FDH-coupled NADH fluorescence (FDH is formaldehyde dehydrogenase). Potency, µM (highest dose often 57.1 µM), hits mostly inhibitors. 230,000 compounds, 1.6% hits. AID 2147, 2009; active = well fitted inhibition curve with a large enough effect, not every such curve was filed as active; inconclusive = small, poorly fitted or top-dose-only effect, or another doubt; inactive = no such curve, though single readings can be large or run the other way; also: nearly all actives have a fitted effect of over 50% in size
Large screens that a line does not name were inactive; [ ] = another dose, or the depositor's remark. Rows were chosen to be rich in hits. Some 9.9% of all compounds tested hit in one or more screens of this group. Unless noted, calls follow the shape of the dose curve; as a rule, active = well fitted curve in the direction sought with a large enough effect; inconclusive = small, poorly fitted or top-dose-only effect, or another doubt; inactive = no such curve, though single readings can be large; an effect the other way counts as inactive or inconclusive.

C1CCCC1	none (no result: Tau fluor counter, Tau ThT inhib, Tau FP inhib, JMJD2E inh)
NNC(=O)c1ccccc1-n1cccc1	ALDH1A1 block inconclusive (no result: HPGD block)
CC(=O)N1CCN(c2ccc(NC(=O)c3ccccc3Br)cc2Cl)CC1	HPGD block 16µM, ALDH1A1 block inconclusive
CSc1ncc(C(=O)NCc2ccc(F)cc2)c(-c2ccccc2)n1	none (no result: HPGD block, ALDH1A1 block, JMJD2E inh)
Cc1ccc(C)c(N2CCN(C(=O)c3cc(C)nc4c3c(C)nn4-c3ccccc3)CC2)c1	none (no result: HPGD block, ALDH1A1 block, JMJD2E inh)
FC(F)(F)c1cccc(NC(=S)NCc2ccc(Cl)cc2)c1	Tau fluor counter inconclusive, Tau FP inhib inconclusive (no result: HPGD block)
Cc1c(OCc2nn[nH]n2)ccc2c(-c3ccccc3)cc(=O)oc12	HPGD block 13µM, ALDH1A1 block 16µM, JMJD2E inh inconclusive
CCc1ccc(C(=O)/C=C2\Sc3ccccc3NC2=O)cc1	Tau ThT inhib inconclusive, ALDH1A1 block inconclusive
Cc1cc(Nc2ccccc2)nc(-c2ccccc2O)n1	Tau fluor counter 11µM[quencher], Tau ThT inhib inconclusive, Tau FP inhib 28µM, JMJD2E inh inconclusive
Cc1cc(C)cc(NS(=O)(=O)c2ccc(NC(=S)NC(=O)c3ccc(Br)o3)cc2)c1	Tau fluor counter inconclusive, ALDH1A1 block 14µM, Tau FP inhib inconclusive
O=C(N/N=C/c1ccc(OC(=O)c2cccs2)cc1)c1ccc(F)cc1	none
CC1(C)CC(=O)C2=C(C1)OC1=C(C2)C(=O)CC(C)(C)C1	ALDH1A1 block 17.8µM
COc1cccc(N2C(=O)CC(N3CCC(C(N)=O)(N4CCCCC4)CC3)C2=O)c1 (stereo unspecified)	ALDH1A1 block 10µM
CC1(C)CC(CC(=O)Nc2ccccc2[N+](=O)[O-])C(=O)O1 (stereo unspecified)	ALDH1A1 block inconclusive
O=C(Oc1csc(=S)n1C(=O)c1ccccc1)c1ccccc1	HPGD block 4.47µM, Tau ThT inhib 11.2µM, ALDH1A1 block 3.16µM
O=C(CSc1nnc(SCc2cccc3ccccc23)s1)Nc1ccc(C(=O)O)cc1	none (no result: HPGD block)
O=c1c2ccccc2nc(SCc2ccccc2)n1Cc1ccco1	ALDH1A1 block 20µM
Cc1ccc(CN(C(=O)COc2ccc(C(C)C)cc2)C2CCS(=O)(=O)C2)o1 (stereo unspecified)	none (no result: HPGD block, ALDH1A1 block, JMJD2E inh)
CCCN1C(=O)/C(=C/c2ccncc2)SC1=S	ALDH1A1 block 10µM
Cc1cccc(NC(=O)Cn2c(=O)n(CC3CCC(C(=O)NCCc4ccccc4)CC3)c(=O)c3ccccc32)c1 (stereo unspecified)	none (no result: HPGD block, ALDH1A1 block, JMJD2E inh)
CCN1C(=O)c2ccccc2Sc2ccc(NC(=O)Nc3cccc([N+](=O)[O-])c3C)cc21	Tau fluor counter inconclusive, Tau FP inhib 16µM (no result: HPGD block, ALDH1A1 block, JMJD2E inh)
Cc1ccc(-c2cc(C(=O)Nc3ccc(SC(F)F)cc3)no2)cc1F	Tau fluor counter inconclusive, Tau ThT inhib inconclusive (no result: HPGD block, ALDH1A1 block, JMJD2E inh)
CN(CC(CC(=O)Nc1nncs1)c1ccccc1)S(=O)(=O)c1ccc(Br)cc1 (stereo unspecified)	ALDH1A1 block 13µM
O=C(Nc1ccc(N2CCCC2)cc1)C(Cl)c1ccccc1 (stereo unspecified)	Tau fluor counter inconclusive, Tau ThT inhib 25µM, ALDH1A1 block inconclusive, Tau FP inhib 32µM, JMJD2E inh inconclusive
Cc1ccc(N2CCN(c3ccc(NC(=O)CCC(=O)O)cc3)CC2)cc1	Tau ThT inhib inconclusive
CCCOc1ccc(N2C(=O)CC(N3CCC(c4nc5ccccc5o4)CC3)C2=O)cc1 (stereo unspecified)	none (no result: HPGD block)
Cc1ccc(NC(=O)CSc2nnc(C3COc4ccccc4O3)o2)c(Cl)c1 (stereo unspecified)	ALDH1A1 block 2.8µM (no result: HPGD block)
COC(=O)c1ccccc1NC=C1C(=O)OC2(CCCCC2)OC1=O	ALDH1A1 block inconclusive, JMJD2E inh inconclusive
CCNC(=O)c1ccc(C)c(-n2c(C)nc3cccnc32)c1	none (no result: HPGD block, ALDH1A1 block, JMJD2E inh)
Cc1cc(/C(N)=N/OC(=O)c2ccccc2Cl)no1	none (no result: HPGD block)
CC(C)(C)C1CCc2c(sc(NC(=O)c3cccc(Cl)c3)c2C(=O)NCc2ccco2)C1 (stereo unspecified)	none (no result: HPGD block, ALDH1A1 block, JMJD2E inh)
COc1ccc(-c2coc3cc(OC(C)=O)cc(OC(C)=O)c3c2=O)cc1	JMJD2E inh inconclusive
CC(C)OCCCNC1=C(Cl)C(=O)c2ccccc2C1=O	Tau fluor counter inconclusive, Tau ThT inhib 13µM (no result: HPGD block, ALDH1A1 block)
COc1ccc(C(=O)/C=C/c2ccc(O)cc2)cc1	Tau ThT inhib inconclusive, ALDH1A1 block inconclusive, Tau FP inhib inconclusive (no result: HPGD block)
N/C(=N\OC(=O)c1ccc(Cl)cc1Cl)c1ccccc1	HPGD block 14.1µM, Tau ThT inhib inconclusive
CCn1c(-c2ccccc2)c(C(=O)CCl)c2ccccc21	Tau ThT inhib inconclusive, ALDH1A1 block 6.3µM (no result: HPGD block)
O=C1C=C(c2cccs2)CC(c2cccs2)C1n1cnc([N+](=O)[O-])c1 (stereo unspecified)	ALDH1A1 block 28µM, JMJD2E inh inconclusive
C=C(C)CSc1nc(-c2ccccc2)cc(-c2ccc(OC)cc2)c1C#N	Tau FP inhib inconclusive (no result: HPGD block, ALDH1A1 block, JMJD2E inh)
O=c1oc2ccccc2c(O)c1/C=N/c1ncccn1	HPGD block inconclusive, Tau ThT inhib inconclusive, ALDH1A1 block inconclusive, JMJD2E inh inconclusive
CCOc1cc2[nH]c(=O)n(CCCCC(=O)N3CCN(c4ccccc4)CC3)c(=O)c2cc1OCC	none (no result: HPGD block, ALDH1A1 block, JMJD2E inh)
